Test results taken from the supplement of paper PMC9694430.

What was measured:
Test in all cases: thermal shift delta Tm vs DMSO control; higher = stronger stabilization (binding)
Settings in all cases: 12.5 µM; protein concentration 2 µM
LOC_OS01G60330-cb001 = system: LOC_OS01G60330-cb001
How it was run: (§1)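 Purified, E. coli-expressed rice kinase domain constructs were tested by differential scanning fluorimetry in 96-well plates: 19.5 μl of 2 μM kinase in 100 mM potassium phosphate pH 7.5, 150 mM NaCl, 10% glycerol, 5 × SYPRO Orange, plus compound in DMSO. Fluorescence was read from 25°C to 95°C at 0.05°C/s. Melting temperatures came from Boltzmann fits, and the shift is the triplicate mean relative to protein with DMSO alone.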

LOC_OS01G63280-cb003 = system: LOC_OS01G63280-cb003
How it was run: as §1

LOC_OS01G67340-cb003 = system: LOC_OS01G67340-cb003
How it was run: as §1

LOC_OS01G70970-cb002 = system: LOC_OS01G70970-cb002
How it was run: as §1

LOC_OS02G07810-cb001 = system: LOC_OS02G07810-cb001
How it was run: as §1

LOC_OS02G08530-cb003 = system: LOC_OS02G08530-cb003
How it was run: as §1

LOC_OS02G14120-cb001 = system: LOC_OS02G14120-cb001
How it was run: as §1

LOC_OS02G17970-cb001 = system: LOC_OS02G17970-cb001
How it was run: as §1

LOC_OS01G57100-cb003 = system: LOC_OS01G57100-cb003
How it was run: as §1

LOC_OS01G60700-cb002 = system: LOC_OS01G60700-cb002
How it was run: as §1

Structure (SMILES)	thermal shift delta Tm (LOC_OS01G60330-cb001)	thermal shift delta Tm (LOC_OS01G63280-cb003)	thermal shift delta Tm (LOC_OS01G67340-cb003)	thermal shift delta Tm (LOC_OS01G70970-cb002)	thermal shift delta Tm (LOC_OS02G07810-cb001)	thermal shift delta Tm (LOC_OS02G08530-cb003)	thermal shift delta Tm (LOC_OS02G14120-cb001)	thermal shift delta Tm (LOC_OS02G17970-cb001)	thermal shift delta Tm (LOC_OS01G57100-cb003)	thermal shift delta Tm (LOC_OS01G60700-cb002)
COC(=O)[C@]12CCC(C)(C)C[C@H]1[C@H]1C(=O)C=C3[C@@]4(C)C=C(C#N)C(=O)C(C)(C)[C@@H]4CC[C@@]3(C)[C@]1(C)CC2 [Bardoxolone Methyl]	-0.58 °C	-6.77 °C	-5.05 °C	-11 °C	0.28 °C	-2.07 °C	-4.67 °C	-0.5 °C	–	–
Cc1cc(NC(=O)c2cccc(NC(=O)/C=C/CN(C)C)c2)ccc1Nc1nccc(-c2cccnc2)n1	0.94 °C	0.92 °C	0.69 °C	1.62 °C	1.46 °C	1.8 °C	0.95 °C	1.45 °C	1.86 °C	1.77 °C
N#Cc1ccc2ncnc(NCCc3ccccc3)c2c1 [Senexin A]	0.74 °C	0.25 °C	0.38 °C	0.3 °C	-0.71 °C	2.47 °C	2.47 °C	0.28 °C	-0.12 °C	-0.36 °C
CCn1c(C(=O)N(C2CC2)C2CC2)cc2c3c(ncn3C)c(Nc3cc(C)n(C)n3)nc21	1.11 °C	0.73 °C	0.2 °C	0.33 °C	0.6 °C	1.47 °C	4.36 °C	1.3 °C	1.18 °C	1.61 °C
CNC(=O)c1nn(C)c2c1C(C)(C)Cc1cnc(Nc3ccc(N4CCN(C)CC4)cc3)nc1-2	0.33 °C	-0.14 °C	1.14 °C	0.87 °C	0.68 °C	1.93 °C	4.82 °C	0.05 °C	1.59 °C	0.69 °C
Nc1nccc(Oc2ccc(NC(=O)c3c[nH]cc(-c4ccc(F)cc4)c3=O)cc2F)c1Cl	1.42 °C	7.56 °C	2.23 °C	6.22 °C	1.41 °C	2.08 °C	8.06 °C	1.52 °C	2.6 °C	1.09 °C
CC(=O)O/N=C1/C(c2c(O)[nH]c3cc(Br)ccc23)=Nc2ccccc21 [BIO-acetoxime]	0.36 °C	0.15 °C	-1.03 °C	-1.11 °C	–	2.87 °C	-2.97 °C	–	-10.7 °C	-0.6 °C
O=C(O)c1cc(O)c2c(c1)[C@@H]([C@H]1c3cc(C(=O)O)cc(O)c3C(=O)c3c(O[C@@H]4O[C@H](CO)[C@@H](O)[C@H](O)[C@H]4O)cccc31)c1cccc(O[C@@H]3O[C@H](CO)[C@@H](O)[C@H](O)[C@H]3O)c1C2=O [Sennoside B]	–	19.9 °C	–	1.98 °C	0.69 °C	0.42 °C	0.03 °C	3.25 °C	5.41 °C	2.73 °C
CCn1c(=O)c(-c2ccc(Cl)cc2Cl)cc2cnc(Nc3ccc(N4CCNCC4)c(F)c3)nc21	0.13 °C	5.95 °C	6.72 °C	2.45 °C	0.21 °C	0.94 °C	7.16 °C	1.08 °C	2.04 °C	1.12 °C
Cn1cc(C2=C(c3ccc(Cl)cc3Cl)C(=O)NC2=O)c2ccccc21	11.5 °C	15.7 °C	–	7.16 °C	1.24 °C	3.23 °C	12.5 °C	1.77 °C	6.65 °C	4.75 °C
Cc1ccc(Nc2nccc(N(C)c3ccc4c(C)n(C)nc4c3)n2)cc1S(N)(=O)=O	4.66 °C	0.81 °C	0.74 °C	0.44 °C	1.5 °C	1.68 °C	3.21 °C	0.47 °C	0.87 °C	1.25 °C
COc1ccc(Oc2cc(NCCC(F)(F)F)c3ncc(-c4ccc(C(=O)NC5CC5)c(C)c4)n3n2)c(F)c1F	1.27 °C	0.82 °C	1 °C	0.18 °C	1.17 °C	0.66 °C	-0.01 °C	1.28 °C	-1.23 °C	-0.2 °C
O=C(Nc1ccc(OC(F)(F)F)cc1)c1sccc1NCc1ccnc2ccccc12	2.48 °C	6.18 °C	0.22 °C	1.27 °C	1.03 °C	0.68 °C	0.49 °C	0.48 °C	0.93 °C	0.05 °C
Cc1cc(C(=O)Nc2nc3cccc(Cl)c3n2[C@@H]2CCCCN(C(=O)/C=C/CN(C)C)C2)ccn1 [Nazartinib (EGF816, NVS-816)]	1.72 °C	0.35 °C	1.06 °C	0.93 °C	0.98 °C	2.18 °C	1.69 °C	1.28 °C	1.05 °C	1.17 °C
CC(C)=CC[C@@H](O)C1=CC(=O)c2c(O)ccc(O)c2C1=O [Shikonin]	-0.94 °C	–	-2.36 °C	-5.42 °C	0.63 °C	-0.15 °C	-4.81 °C	3.84 °C	–	3.41 °C
Cn1cc(-c2ccc(F)c(C(F)(F)F)c2)nc1C1CCN(c2ncnc3[nH]ncc23)CC1	1.11 °C	-0.11 °C	0.07 °C	0.57 °C	0.34 °C	0.53 °C	0.5 °C	0.85 °C	0.5 °C	0.96 °C
CCCCCCCCCCCCCCCCn1cc[n+](Cc2ccccc2)c1C	0.5 °C	-7.84 °C	-1.74 °C	-4.15 °C	-4.78 °C	-0.96 °C	-1.51 °C	-2.91 °C	-6.09 °C	-2.72 °C
CS(=O)(=O)c1cccc(CNc2nc(Nc3ccc4c(c3)CCC(=O)N4)ncc2C(F)(F)F)c1	4.37 °C	1.3 °C	1.2 °C	6.42 °C	1.43 °C	2.07 °C	5.48 °C	0.72 °C	1.78 °C	0.7 °C
CO[C@@H](C)Cn1c(=O)n(C)c2cnc3ccc(-c4cncc(C(C)(C)O)c4)cc3c21	0.57 °C	0.84 °C	0.62 °C	0.44 °C	0.65 °C	1.76 °C	2.83 °C	0.61 °C	1.94 °C	1.37 °C
FC(F)(F)c1ccc(Nc2nc3ccc(Oc4ccnc(-c5ncc(C(F)(F)F)[nH]5)c4)cc3[nH]2)cc1 [Raf265 derivative]	1.86 °C	–	0.26 °C	1.67 °C	2.01 °C	0.35 °C	0.25 °C	2.16 °C	1.09 °C	-0.31 °C
CS(=O)(=O)CCNCc1ccc(-c2ccc3ncnc(Nc4ccc(OCc5cccc(F)c5)c(Cl)c4)c3c2)o1	1.06 °C	0.35 °C	-0.49 °C	0.26 °C	1.15 °C	0.58 °C	-0.53 °C	0.69 °C	0.92 °C	1.49 °C
